Reference: PubChem BioAssay (NCI)
About 83,000 compounds went through this panel and 20% of them were active in at least one assay; those are over-represented in the sample as a whole.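 Method: cells in 96-well plates; compound added at one concentration; 48 h incubation; percent growth measured; values under 10 scored active.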 Calls of active or inactive are those of the source.

Key:
Test in all cases: NCI-60 one-dose screen, 48 h (100 = growth as untreated, 0 = no growth, -100 = all killed)
Conditions in all cases: 10 µM unless noted
SR leukemia = system: SR leukemia
RPMI-8226 leukemia = system: RPMI-8226 leukemia
OVCAR-8 ovarian = system: OVCAR-8 ovarian
OVCAR-5 ovarian = system: OVCAR-5 ovarian
OVCAR-4 ovarian = system: OVCAR-4 ovarian
SK-OV-3 ovarian = system: SK-OV-3 ovarian
IGROV1 ovarian = system: IGROV1 ovarian
OVCAR-3 ovarian = system: OVCAR-3 ovarian
HS 578T breast = system: HS 578T breast
NCI/ADR-RES ovarian = system: NCI/ADR-RES ovarian
T-47D breast = system: T-47D breast
BT-549 breast = system: BT-549 breast
MDA-MB-435 melanoma = system: MDA-MB-435 melanoma
SW-620 colon = system: SW-620 colon
MCF7 breast = system: MCF7 breast
HCT-116 colon = system: HCT-116 colon
HCC-2998 colon = system: HCC-2998 colon
KM12 colon = system: KM12 colon

Measured: growth

COC(=O)c1nc(-c2ccccc2)oc1S(=O)(=O)N1CCN(c2ccc(OC)cc2)CC1
active: SR leukemia -1.38%
inactive: RPMI-8226 leukemia 37.3% | OVCAR-8 ovarian 83.8% | OVCAR-5 ovarian 88.7% | OVCAR-4 ovarian 88.7% | SK-OV-3 ovarian 104% | IGROV1 ovarian 71.7% | OVCAR-3 ovarian 45.4% | HS 578T breast 89.2% | NCI/ADR-RES ovarian 104% | T-47D breast 59% | BT-549 breast 76.6% | MDA-MB-435 melanoma 77.2% | SW-620 colon 41.4% | MCF7 breast 45.4% | HCT-116 colon 60.9% | HCC-2998 colon 104% | KM12 colon 86.2%

CS(=O)(=O)c1ccc(/C(=N/NC(N)=S)c2ccc(F)cc2)cc1
inactive: SR leukemia 103% | RPMI-8226 leukemia 99.5% | OVCAR-8 ovarian 103% | OVCAR-5 ovarian 104% | OVCAR-4 ovarian 104% | SK-OV-3 ovarian 112% | IGROV1 ovarian 101% | OVCAR-3 ovarian 108% | HS 578T breast 102% | NCI/ADR-RES ovarian 102% | T-47D breast 88.2% | BT-549 breast 102% | MDA-MB-435 melanoma 102% | SW-620 colon 101% | MCF7 breast 89.9% | HCT-116 colon 95.7% | HCC-2998 colon 104% | KM12 colon 101%

COC(=O)c1nc(-c2ccc(C)cc2)oc1N1CCOCC1
inactive: SR leukemia 80.3% | RPMI-8226 leukemia 88% | OVCAR-8 ovarian 107% | OVCAR-5 ovarian 88.1% | OVCAR-4 ovarian 109% | SK-OV-3 ovarian 94.9% | IGROV1 ovarian 89.5% | OVCAR-3 ovarian 107% | HS 578T breast 108% | NCI/ADR-RES ovarian 96.7% | T-47D breast 87.3% | BT-549 breast 87.1% | MDA-MB-435 melanoma 103% | SW-620 colon 99.7% | MCF7 breast 83% | HCT-116 colon 97.8% | HCC-2998 colon 104% | KM12 colon 104%

Oc1ccc(C(c2ccc(O)cc2)c2ccc(Cl)cn2)cc1
inactive: SR leukemia 90% | RPMI-8226 leukemia 98.2% | OVCAR-5 ovarian 72.7% | SK-OV-3 ovarian 86.8% | IGROV1 ovarian 28.9% | MDA-MB-435 melanoma 101% | SW-620 colon 106% | HCT-116 colon 27.6% | KM12 colon 20.8%
active: OVCAR-8 ovarian -11.1% | OVCAR-4 ovarian -14.8% | OVCAR-3 ovarian -34.5% | HS 578T breast -29.9% | NCI/ADR-RES ovarian -36.1% | T-47D breast -34.4% | BT-549 breast -30.1% | MCF7 breast -17.3% | HCC-2998 colon 1.05%

COc1ccc(-c2nc(SCCC(C)C)nc(N/N=C(/C)c3ccc(N)cc3)c2C#N)cc1
inactive: SR leukemia 90.2% | RPMI-8226 leukemia 93.3% | OVCAR-8 ovarian 92.7% | OVCAR-5 ovarian 93.7% | OVCAR-4 ovarian 101% | SK-OV-3 ovarian 89% | IGROV1 ovarian 79% | OVCAR-3 ovarian 99.2% | HS 578T breast 92.4% | NCI/ADR-RES ovarian 93.6% | T-47D breast 85% | BT-549 breast 96.7% | MDA-MB-435 melanoma 104% | SW-620 colon 95.2% | MCF7 breast 86.1% | HCT-116 colon 94.3% | HCC-2998 colon 97.4% | KM12 colon 92.1%

COc1ccc(N2C(=O)/C(=C/C(Cl)=C/c3ccc([N+](=O)[O-])cc3)SC2=S)cc1
inactive: OVCAR-5 ovarian 10% | OVCAR-4 ovarian 10.4% | SK-OV-3 ovarian 40.8% | HS 578T breast 26.3% | MCF7 breast 10.4%
active: SR leukemia -6.82% | RPMI-8226 leukemia -9.98% | OVCAR-8 ovarian 6.6% | IGROV1 ovarian -52.7% | OVCAR-3 ovarian -57.6% | NCI/ADR-RES ovarian 8.97% | T-47D breast -14.9% | BT-549 breast -4.68% | MDA-MB-435 melanoma -14.4% | SW-620 colon -13.7% | HCT-116 colon -60.4% | HCC-2998 colon -20.2% | KM12 colon -61.5%

CCN(CC)CCCNc1cc(OC)cc2cccnc12
inactive: SR leukemia 100% | RPMI-8226 leukemia 97.4% | OVCAR-8 ovarian 101% | OVCAR-5 ovarian 117% | OVCAR-4 ovarian 51.4% | SK-OV-3 ovarian 112% | IGROV1 ovarian 106% | OVCAR-3 ovarian 79.2% | HS 578T breast 109% | NCI/ADR-RES ovarian 108% | T-47D breast 93.3% | BT-549 breast 112% | MDA-MB-435 melanoma 115% | SW-620 colon 101% | MCF7 breast 64% | HCT-116 colon 100% | HCC-2998 colon 111% | KM12 colon 96.9%

COc1cc(OC)cc(C(=O)Nc2cnc(Nc3ccc(N4CCOCC4)nc3)nc2Oc2ccc(C(F)(F)F)cc2)c1
inactive: SR leukemia 73% | RPMI-8226 leukemia 86.2% | OVCAR-8 ovarian 39.7% | OVCAR-5 ovarian 92.9% | SK-OV-3 ovarian 111% | IGROV1 ovarian 77.4% | OVCAR-3 ovarian 62.8% | HS 578T breast 30.4% | NCI/ADR-RES ovarian 60.1% | T-47D breast 69.9% | BT-549 breast 77.5% | MDA-MB-435 melanoma 74.9% | SW-620 colon 71.2% | MCF7 breast 59.1% | HCT-116 colon 16.1% | HCC-2998 colon 99.9% | KM12 colon 88%
active: OVCAR-4 ovarian 8.78%

CCNCCNc1c(C)c(-c2ccc(C(F)(F)F)cc2)c(C#N)c2nc3ccccc3n12
active: SR leukemia -0.902%
inactive: RPMI-8226 leukemia 86.4% | OVCAR-8 ovarian 95.3% | OVCAR-5 ovarian 104% | OVCAR-4 ovarian 88.2% | SK-OV-3 ovarian 111% | IGROV1 ovarian 78.9% | OVCAR-3 ovarian 96.4% | HS 578T breast 90.8% | NCI/ADR-RES ovarian 101% | T-47D breast 82.6% | BT-549 breast 75.5% | MDA-MB-435 melanoma 65.2% | SW-620 colon 93.6% | MCF7 breast 76.2% | HCT-116 colon 93.4% | HCC-2998 colon 99.4% | KM12 colon 97%

C=CCNc1nc(O)c(/C=C2\C=Nc3ncccc32)s1
active: SR leukemia -9.51% | OVCAR-5 ovarian 5.27% | SK-OV-3 ovarian -7% | OVCAR-3 ovarian -7.02% | HS 578T breast -15% | T-47D breast -8.68% | BT-549 breast -29.5% | SW-620 colon 7.39% | MCF7 breast 3.5% | HCT-116 colon 6.31% | KM12 colon 7.86%
inactive: RPMI-8226 leukemia 42.7% | OVCAR-8 ovarian 10.7% | OVCAR-4 ovarian 34.7% | IGROV1 ovarian 17% | NCI/ADR-RES ovarian 42.1% | MDA-MB-435 melanoma 21.1% | HCC-2998 colon 44.6%

COc1ccc(C2=NN3C(C2)c2cc(Br)ccc2OC3c2ccncc2)cc1 (stereo unspecified)
inactive: SR leukemia 64.2% | RPMI-8226 leukemia 77.8% | OVCAR-8 ovarian 82.6% | OVCAR-5 ovarian 88.4% | OVCAR-4 ovarian 78.9% | SK-OV-3 ovarian 70.6% | IGROV1 ovarian 48.9% | OVCAR-3 ovarian 80.1% | HS 578T breast 89.4% | NCI/ADR-RES ovarian 82% | T-47D breast 69.1% | BT-549 breast 76.6% | MDA-MB-435 melanoma 92.4% | SW-620 colon 90.7% | MCF7 breast 70.7% | HCT-116 colon 76.8% | HCC-2998 colon 105% | KM12 colon 73%

O=C1c2cccnc2C(=O)c2c1c(C(=O)OCCCN1CCOCC1)c1ccccn21
inactive: HS 578T breast 26.9% | KM12 colon 15.7%
active: SR leukemia -2.21% | RPMI-8226 leukemia -17.2% | OVCAR-8 ovarian -46.2% | OVCAR-5 ovarian -11.2% | OVCAR-4 ovarian -19.1% | SK-OV-3 ovarian -11.6% | IGROV1 ovarian -3.82% | OVCAR-3 ovarian 2.32% | NCI/ADR-RES ovarian -13.7% | T-47D breast 4.62% | BT-549 breast -38.7% | MDA-MB-435 melanoma -32.4% | SW-620 colon -39.3% | MCF7 breast -38.7% | HCT-116 colon -49.6% | HCC-2998 colon 7.61%

O=C(Nc1cccc(Cn2c(=O)[nH]c3ccc(Oc4ncccn4)cc3c2=O)c1)c1cccc(Cl)c1
inactive: SR leukemia 35.9% | RPMI-8226 leukemia 35.1% | OVCAR-8 ovarian 58.4% | OVCAR-5 ovarian 86.2% | OVCAR-4 ovarian 30.5% | SK-OV-3 ovarian 82.5% | IGROV1 ovarian 62.4% | OVCAR-3 ovarian 67.6% | HS 578T breast 73.7% | NCI/ADR-RES ovarian 77.5% | T-47D breast 20.6% | BT-549 breast 43.8% | MDA-MB-435 melanoma 42.5% | SW-620 colon 83.3% | MCF7 breast 40.2% | HCT-116 colon 52.6% | HCC-2998 colon 84.6% | KM12 colon 55%

Cn1cc(-c2csc(-c3cn(CCO)c4ccc(F)cc34)n2)c2cccnc21
active: T-47D breast 9.75% | MDA-MB-435 melanoma 1.7%
inactive: SR leukemia 20.7% | RPMI-8226 leukemia 62.6% | OVCAR-8 ovarian 75.9% | OVCAR-5 ovarian 65.6% | OVCAR-4 ovarian 36% | SK-OV-3 ovarian 73% | IGROV1 ovarian 51.9% | OVCAR-3 ovarian 49.7% | HS 578T breast 79.8% | NCI/ADR-RES ovarian 45.5% | BT-549 breast 52.8% | SW-620 colon 29.8% | MCF7 breast 34.9% | HCT-116 colon 35.8% | HCC-2998 colon 64.1% | KM12 colon 30.6%

N/C(=N\c1nc2ccccc2s1)NC(=O)Nc1ccccc1
active: RPMI-8226 leukemia 7.59% | MDA-MB-435 melanoma 2.22%
inactive: SR leukemia 15.7% | OVCAR-8 ovarian 41% | OVCAR-5 ovarian 51.7% | OVCAR-4 ovarian 73.8% | SK-OV-3 ovarian 51% | IGROV1 ovarian 58.8% | OVCAR-3 ovarian 28.4% | HS 578T breast 27.8% | NCI/ADR-RES ovarian 17.6% | T-47D breast 39.4% | BT-549 breast 49.5% | SW-620 colon 24.7% | MCF7 breast 16.6% | HCT-116 colon 17.1% | HCC-2998 colon 62.7% | KM12 colon 25.4%

CN(C)C(=S)NN=C(c1ccccn1)c1ccccn1
inactive: RPMI-8226 leukemia 17.8% | OVCAR-8 ovarian 33.1% | OVCAR-5 ovarian 59.1% | OVCAR-4 ovarian 21.5% | SK-OV-3 ovarian 51% | IGROV1 ovarian 16% | OVCAR-3 ovarian 51.9% | HS 578T breast 44.9% | NCI/ADR-RES ovarian 19.9% | T-47D breast 29.6% | BT-549 breast 17% | MDA-MB-435 melanoma 41.4% | SW-620 colon 17.7% | MCF7 breast 17.3% | HCT-116 colon 20.5% | HCC-2998 colon 40% | KM12 colon 16.7%
active: SR leukemia -33.6%

COC(=O)CNC(=O)c1ccc(NC(=O)c2[nH]c(C)c(Cl)c2Cl)c(O[C@H]2CCNC2)c1
inactive: SR leukemia 83.7% | RPMI-8226 leukemia 96.7% | OVCAR-8 ovarian 101% | OVCAR-5 ovarian 112% | OVCAR-4 ovarian 110% | SK-OV-3 ovarian 96.6% | IGROV1 ovarian 111% | OVCAR-3 ovarian 114% | HS 578T breast 92.8% | NCI/ADR-RES ovarian 112% | T-47D breast 101% | BT-549 breast 102% | MDA-MB-435 melanoma 105% | SW-620 colon 103% | MCF7 breast 105% | HCT-116 colon 96.1% | HCC-2998 colon 115% | KM12 colon 104%
